Source: PubChem
beta cell repl: MIN6 beta-cell proliferation induction | MIN6 cells proliferation, ATPlite luminescence, 48 h; cells starved in 0.2% serum; 100% = growth in 10% serum | proliferation, % at 10 µM | hit rate 0.29% among 330,000;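 active means compounds whose signal lies at least 3.5 SD above the mean of all wells on their plate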;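 further: 0% = DMSO-treated cells in low-serum medium and 100% = 10% serum control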
TAG inh: reduces triacylglycerol accumulation in H9c2 cells. Nile Red lipid (TAG) fluorescence; cells loaded with 200 µM oleic acid. inhibition, % at 12.5 µM. hit rate 0.66% among 230,000;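 active means pattern-corrected inhibition of lipid staining of at least 50% with the nuclear-stain viability signal not falling by more than 50%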;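 further: 0% = DMSO wells and 100% = triacsin C control wells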
CHT inh: inhibits the human high affinity choline transporter. Q9GZV3. hit rate 0.86% among 310,000. CHT-expressing cells, membrane potential dye, choline response; stronger effect = lower value. B-score at 10 µM;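 active means B-score over 3 SD under the library average, and starting fluorescence ratio not unusually high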;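 further: choline stimulus applied at its EC90 after an EC20 pre-addition; B-score computed on integrated fluorescence ratio after choline addition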
Target sequence (Q9GZV3 whole entry, looked up): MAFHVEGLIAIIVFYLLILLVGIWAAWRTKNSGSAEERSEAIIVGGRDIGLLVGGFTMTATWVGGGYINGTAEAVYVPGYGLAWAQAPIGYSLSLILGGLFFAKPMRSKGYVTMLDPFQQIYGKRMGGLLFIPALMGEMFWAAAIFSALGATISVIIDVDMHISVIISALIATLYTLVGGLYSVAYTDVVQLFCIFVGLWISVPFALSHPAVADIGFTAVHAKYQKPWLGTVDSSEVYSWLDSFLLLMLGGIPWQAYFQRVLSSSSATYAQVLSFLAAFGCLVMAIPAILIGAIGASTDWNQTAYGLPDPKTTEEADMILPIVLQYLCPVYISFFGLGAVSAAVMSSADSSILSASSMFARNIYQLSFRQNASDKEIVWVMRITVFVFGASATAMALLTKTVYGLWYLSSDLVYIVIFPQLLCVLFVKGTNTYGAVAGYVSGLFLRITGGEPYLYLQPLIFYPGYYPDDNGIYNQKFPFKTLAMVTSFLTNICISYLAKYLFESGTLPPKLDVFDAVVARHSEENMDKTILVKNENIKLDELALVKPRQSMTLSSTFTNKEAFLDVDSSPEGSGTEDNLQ
CHT PAM: allosteric activators of human choline transporter CHT | CHT-expressing cells, membrane potential dye, choline EC20; stronger effect = higher value; LV-AA mutant CHT in HEK293 cells | B-score at 10 µM | Q9GZV3 | hit rate 0.49% among 310,000;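 active means initial fluorescence not abnormally high and integrated response B-score, plate-corrected, over 3 SD above library mean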
CHT act confirm: human CHT activation, confirmatory screen | shares compounds with CHT PAM | CHT-expressing cells, membrane potential dye fluorescence (FDSS); % of choline EC20–EC90 response window; HEK293 expressing CHT LV-AA mutant; choline added at its EC20 | activation, % at 10 µM | hit rate 91% among 2,500 | AID 504833;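 active means primary screen active, with duplicate mean activation above negative control mean plus 3 SD, cut at about 11% in these data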
HEK293 MP dye: CHT activator counter-screen hit in parental HEK293 cells | membrane potential dye fluorescence (FDSS); measured after EC20 choline addition | shares compounds with CHT PAM | ratio readout change at 10 µM, hits read low | hit rate 62% among 2,500;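 active means duplicate-averaged ratio beyond 3 SD from buffer wells, up or down, though filed actives are nearly all decreases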
* hit, by the source's call; i = inactive; / = no result given. Rows were chosen to be rich in hits. Some 1.7% of all compounds tested hit in one or more screens of this group.

SMILES	beta cell repl	TAG inh	CHT inh	CHT PAM	CHT act confirm	HEK293 MP dye
CCN1CCN(CCNC(=O)c2ccc(/C=C3/Sc4ccccc4N(Cc4cccc(Cl)c4)C3=O)cc2)CC1	-7	13	i	i	17*	-28*
COc1ccccc1NC(=O)N[C@@H](Cc1c[nH]c2ccccc12)C(=O)NN	0	/	i	i	/	/
C[C@@H]1CCCCO[C@H](CN(C)S(=O)(=O)c2ccc(F)cc2)[C@@H](C)CN([C@H](C)CO)C(=O)c2cc(NC(=O)Nc3ccc(C(F)(F)F)cc3)ccc2O1	/	46	/	/	/	/
COc1ccc(/C=N/N(C)C2=NCCN2)c(OC)c1OC	0	/	i	7*	48*	-30*
CCn1cc(C(=O)OCC(=O)NCc2ccc3c(c2)OCO3)c(=O)c2ccc(C)nc21	-1	8	i	10*	60*	-56*
COC(=O)[C@H](Cc1ccccc1)NC(=O)NCc1ccc(C)cc1	2	-4	i	i	/	/
Cc1ccc(F)cc1NC(=O)c1sc2ncn(CC(=O)N3CCN(c4ccccn4)CC3)c(=O)c2c1C	1	/	i	i	/	/
Fc1ccc(CNCc2ccccc2Cl)cc1	1	8	i	i	/	/
COCc1ccc(C(=O)N2CCCC(N3CCN(c4ccc(F)cc4)CC3)C2)o1 (centres undefined)	3	13	i	i	/	/
COCCNc1c2c(nc3ccccc13)CCC2	-3	/	i	i	44*	-40*
CCn1cc(C(=O)OCc2ccc(F)cc2)c(=O)c2ccc(C)nc21	0	/	i	8*	56*	-87*
CC(=O)N1CCC(C(=O)OCc2ccccc2F)(c2ccccc2)CC1	1	/	i	i	/	/
Cc1nn(S(=O)(=O)c2ccc(F)cc2)c(C)c1S(=O)(=O)N1CCOCC1	0	/	i	i	/	/
CCC(N=c1cc(-c2ccc(OC)cc2)oc2ccc(C)cc12)C(=O)O (centres undefined)	0	/	i	i	32*	-27*
CCCCCCCC/C=C\CCCCCCCC(=O)O	1	-4	i	i	/	/
COc1ccc(NC(=O)c2cc([N+](=O)[O-])ccc2N2CCN(C)CC2)cc1	-2	/	i	8.4*	52*	-64*
COc1ccc(C[C@H]2CN3C(=NC[C@H]3Cc3ccccc3)N2CCNC(=O)c2ccc(C)c(Br)c2)cc1	-9	128	i	i	/	/
CN1CCN(CC(C)(C)NS(=O)(=O)c2ccccc2)CC1	0	5	/	/	/	/
COC(=O)c1ccc(OCCN2C3=NCCN3c3ccccc32)cc1	-3	28	i	i	17*	-40*
Cc1cccc(N2CCN(C(=O)Cc3ccccc3[N+](=O)[O-])CC2)c1C	-1	/	i	i	/	/
O=C(CCC1CCCCC1)NCCS(=O)(=O)N1CCN(c2ccc(F)cc2)CC1	-3	17	i	i	/	/
O=C(NCCCN1CCN(CCCNC(=O)c2cccc(Cl)c2)CC1)c1cccc(Cl)c1	-2	/	i	i	28*	i
CCCCN(CCCC)CC(O)COc1ccccc1Br (centres undefined)	-2	/	i	6.7*	26*	i
CC(C)c1ccc(NC(=O)c2cc([N+](=O)[O-])ccc2N2CCOCC2)cc1	1	/	i	i	29*	i
Cc1cccc(NC(=O)CCC(=O)Nc2nnc(C(F)(F)F)s2)c1	4	-6	i	i	/	/
SMILES	beta cell repl	TAG inh	CHT inh	CHT PAM	CHT act confirm	HEK293 MP dye
COc1ccc(C)c(-n2c(=O)n(Cc3ccccc3)c(=O)c3[nH]cnc32)c1	1	-6	i	i	/	/
CN1CCN(NC(=O)c2cc(-c3ccccn3)nc3ccccc23)CC1	0	5	i	i	/	/
C[n+]1ccc(C(=O)N/N=C/c2ccco2)cc1	0	/	i	7.1*	64*	-54*
Cc1cc(C)c(C#N)c(SCc2cn3ccccc3n2)n1	-1	/	i	6.5*	51*	-46*
CC1=C(C(=O)NCc2ccc(Cl)cc2)C2(CCC(C)CC2)OC1=O (centres undefined)	-3	-8	i	i	/	/
NNC(=O)c1c[nH]c2ccc(OCc3ccccc3)cc12	0	-9	i	i	/	/
OC(c1cc(F)cc(Cl)c1)c1ncc(-c2ccccc2C(F)(F)F)[nH]1 (centres undefined)	/	-11	/	/	/	/
COc1ccc(NC(=O)N(C)[C@H]2C[C@H]3c4[nH]c5ccc(-c6ccc(OC)cc6)cc5c4CCN3C(=O)[C@H]2[C@H](C)O)cc1	/	24	/	/	/	/
COc1ccc(NC(=O)/C(C#N)=C/c2ccc(Sc3nncn3C)c([N+](=O)[O-])c2)cc1	-5	7	i	i	/	/
CC1=NNC(=O)C1CCC(=O)N/N=C/C(Br)=C/c1ccccc1 (centres undefined)	-6	-17	i	i	/	/
Cc1sc2ncn3c(C)nnc3c2c1C	-1	/	i	7*	59*	-58*
CC(C)C(=O)N1CCN(c2cc(N3CCN(C)CC3)c(F)cc2[N+](=O)[O-])CC1	-1	7	i	7.9*	45*	-49*
CN1CCN(CCCNC(=O)c2cn(C)c3ccc(S(=O)(=O)N(C)C)cc3c2=O)CC1	-2	-8	i	6.9*	41*	-23*
Clc1ccc(CN2C3=NCCN3c3ccccc32)cc1Cl	-6	/	i	i	23*	i
CN(C(=O)CCN1C(=O)c2ccccc2C1=O)c1ccccc1	0	3	i	i	/	/
Cc1ccc2nc(-c3ccc(NC(=S)NC(=O)C(C)C)cc3)sc2c1	-3	/	i	i	/	/
O=C(COC(=O)c1cc([N+](=O)[O-])ccc1N1CCOCC1)NCc1ccc(F)cc1	-1	-10	i	i	56*	i
CCCCNC(=O)COCc1cc(-c2ccc3c(c2)OCO3)on1	-2	/	i	10*	29*	i
COc1cc(C(=O)Nc2sc3c(c2C(=O)NCc2ccco2)CCCC3)cc(OC)c1OC	2	41	i	7.6*	8	i
CC(c1ccccc1)C(Cc1nc2ccccc2[nH]1)c1nc2ccccc2[nH]1 (centres undefined)	-3	/	i	i	/	/
COc1ccc(-c2c(-c3cc(OC)c(OC)c(OC)c3)noc2C)cn1	-3	23	i	6.7*	33*	i
Cn1c(=O)c2c(nc(SCC(=O)N3CCOCC3)n2C)n(C)c1=O	-3	/	i	i	/	/
CC(C)(C)Cc1c(-c2ccc(F)cc2)nc2ccc(Br)cn12	/	-7	/	/	/	/
